Compound activity: PubChem, National Center for Advancing Translational Sciences (NCATS)
This is a sample that favours compounds with a hit; in the whole collection about 2.8% have one here.
PI5P4K alpha inh = inhibitors of human PI5P4K alpha. P48426. PI5P4Kalpha enzyme, ADP-Glo luminescence, 60 min; active compounds read low. max response, %. actives 1.2% (n = 330,000). AID 652105; active = max response of -50% or lower; inconclusive = between -30% and -50%; inactive = -30% or higher; also: value at the top dose of about 77 µM; % is scaled to controls: 0 for no effect and ±100 for the full control effect
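ADP-Glo luminescence end-point after a 60 min room-temperature kinase reaction. PI5P4Kalpha and substrate in HEPES pH 7.4 buffer with EGTA, 0.1% CHAPS and 5% DMSO; ATP at 5 microM final.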
Pol beta inh = DNA polymerase beta (human) inhibition. Pol beta primer extension/strand displacement, fluorescence kinetic. Potency, µM (top dose mostly 114 µM), inactives show at the highest dose activity change, negative = inhibition, most hits filed as inhibitors. actives 1.3% (n = 340,000); also: potency is read from the fitted curve at half-maximal effect; % is scaled to controls: 0 for no effect and ±100 for the full control effect
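Homogeneous kinetic assay of primer extension and strand displacement by 10 nM Pol beta, preincubated 15 min at room temperature with compound before 50 nM substrate (final) was added. Read at 0 and 10 min; four-parameter Hill fit.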
WRN inhibitor = WRN helicase (human) inhibition; Potency, µM (series often up to 114 µM), inactives show top-dose activity change, negative = inhibition, hits mostly inhibitors; WRN helicase unwinding, fluorescent forked duplex, kinetic; actives 0.46% (n = 360,000); AID 651768; Q14191; also: potency is read from the fitted curve at half-maximal effect; % is scaled to controls: 0 for no effect and ±100 for the full control effect; nearly all actives have a fitted effect of over 55% in size
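WRN at 20 nM final preincubated with compound 15 min at room temperature; reaction started with 100 nM fluorophore/quencher forked duplex oligonucleotide and 2 mM ATP final. Unwinding followed kinetically by red fluorescence (ex 525, em 598 nm).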
POLH inh = blocks human DNA polymerase eta activity | Q9Y253 | recombinant Pol eta, fluorescent DNA replication assay | Potency, µM (highest dose often 114 µM), for inactives: top-dose activity change, negative = inhibition, most hits filed as inhibitors | actives 1.2% (n = 390,000); also: potency is read from the fitted curve at half-maximal effect; % is scaled to controls: 0 for no effect and ±100 for the full control effect
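Pol eta at 10 nM preincubated with compounds 15 min at room temperature; reaction started with fluorescent substrate (50 nM final) and read kinetically at 0 and 10 min.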
Pol iota inh = DNA polymerase iota (human) inhibition; Pol iota fluorescent replication assay, 10 min; AID 588590; Potency, µM (top dose mostly 115 µM), for inactives: top-dose activity, negative = inhibition, most hits filed as inhibitors; actives 1% (n = 390,000); also: potency is read from the fitted curve at half-maximal effect
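Pol iota at 10 nM preincubated 15 min with compounds at room temperature; reaction started with fluorescent substrate, 50 nM final. Fluorescence read kinetically at 0 and 10 min; buffer-only wells as negative control.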
Pol kappa inh = DNA polymerase kappa (human) inhibition; Q9UBT6; actives 0.53% (n = 400,000); AID 588579; Potency, µM (titrated, usually from 107 µM), for inactives: at the highest dose activity, negative = inhibition, actives largely listed as inhibitors; purified Pol kappa, fluorescent DNA synthesis assay, 10 min; also: potency is read from the fitted curve at half-maximal effect; % is scaled to controls: 0 for no effect and ±100 for the full control effect
Target sequence (Q9UBT6 whole entry, looked up): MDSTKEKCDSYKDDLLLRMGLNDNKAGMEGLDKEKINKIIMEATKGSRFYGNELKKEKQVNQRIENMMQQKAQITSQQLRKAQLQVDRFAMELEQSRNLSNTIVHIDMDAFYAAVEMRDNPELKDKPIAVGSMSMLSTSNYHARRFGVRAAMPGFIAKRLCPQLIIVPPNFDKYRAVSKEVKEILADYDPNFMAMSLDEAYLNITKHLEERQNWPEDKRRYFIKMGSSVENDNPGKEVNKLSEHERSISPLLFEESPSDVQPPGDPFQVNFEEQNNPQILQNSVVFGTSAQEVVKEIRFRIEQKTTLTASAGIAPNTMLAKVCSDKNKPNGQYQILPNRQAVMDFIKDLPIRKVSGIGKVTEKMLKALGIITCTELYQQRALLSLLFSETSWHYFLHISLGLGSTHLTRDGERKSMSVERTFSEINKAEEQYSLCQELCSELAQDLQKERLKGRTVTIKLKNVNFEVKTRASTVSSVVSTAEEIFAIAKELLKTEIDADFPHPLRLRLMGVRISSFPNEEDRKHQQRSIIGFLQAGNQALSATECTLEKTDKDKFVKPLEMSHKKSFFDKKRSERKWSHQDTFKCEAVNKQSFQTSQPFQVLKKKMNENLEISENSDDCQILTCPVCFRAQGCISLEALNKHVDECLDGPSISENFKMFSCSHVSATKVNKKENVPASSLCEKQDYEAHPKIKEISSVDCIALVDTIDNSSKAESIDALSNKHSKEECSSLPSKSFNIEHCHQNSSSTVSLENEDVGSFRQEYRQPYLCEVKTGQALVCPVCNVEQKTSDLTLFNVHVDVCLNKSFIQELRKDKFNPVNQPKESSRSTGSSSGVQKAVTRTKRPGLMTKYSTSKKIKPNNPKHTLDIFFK
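Activity was followed as the change in fluorescence between reads at 0 and 10 min after starting the reaction with 50 nM substrate. Beforehand, 10 nM polymerase had been preincubated with compound for 15 min at room temperature.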
PGK validate = blocks T. brucei phosphoglycerate kinase; shares compounds with Pol kappa inh; TbPGK coupled GAPDH assay, Kinase-Glo luminescence; Potency, µM (top dose mostly 57.5 µM), inactives show at the highest dose activity change, negative = inhibition, hits mostly inhibitors; actives 79% (n = 500); AID 686980; also: potency is read from the fitted curve at half-maximal effect; % is scaled to controls: 0 for no effect and ±100 for the full control effect; nearly all actives have a fitted effect of over 65% in size
Pol iota confirm = Confirm cherry-picked inhibitors of human polymerase iota | shares compounds with Pol kappa inh | Pol iota primer extension, TAMRA/BHQ fluorescence | Potency, µM, usual class: inhibitors | actives 77% (n = 1,500) | AID 720496; also: potency is read from the fitted curve at half-maximal effect
* marks the source's active call; other numbers are inactive results; ? = inconclusive; / = no result given; [ ] = dose if it differs, or a comment. Unless noted, calls follow the shape of the dose curve; as a rule, active = well fitted curve in the direction sought with a large enough effect; inconclusive = small, poorly fitted or top-dose-only effect, or another doubt; inactive = no such curve, though single readings can be large; an effect the other way counts as inactive or inconclusive.

SMILES	PI5P4K alpha inh	Pol beta inh	WRN inhibitor	POLH inh	Pol iota inh	Pol kappa inh	PGK validate	Pol iota confirm
Cc1ccc(Cn2c(-c3ccccc3)nc3ccccc32)cc1	/	-16%	/	-17%	7%	-3%	/	/
CCOc1ccc(CCNC(=O)Cn2c(=O)c3cccn3c3ccc(F)cc32)cc1OCC	/	39%	/	16%	12%	3%	/	/
O=C(N/N=C/c1c(O)ccc2ccccc12)Nc1ccccc1	-3	/	-1%	-9%	5%	5%	/	/
Cc1ccc(S(=O)(=O)NC(=O)C2(C)CCN2C(=O)c2ccccc2)nc1 (stereo unspecified)	6	/	-2%	/	/	/	/	/
N=C1C(c2nc(-c3cccc([N+](=O)[O-])c3)cs2)=C(O)CN1NC(=O)c1ccco1	-55*	0%	?	50µM*	50µM*	?	/	?
Cc1cccc(NC(=S)N2CCN(C(=O)c3ccco3)CC2)c1C	0	0%	-4%	-7%	11%	1%	/	/
N#Cc1c(-c2ccccc2)cc(-c2ccc3c(c2)OCO3)[nH]c1=O	-10	/	-5%	-15%	17%	2%	/	/
O=C(c1coc(=O)c(Br)c1)N1CCOCC1	?	6.3µM*	?	10µM*	?	?	29µM*	/
O=C(c1ccc2c3n(nc2c1)-c1ccccc1CO3)N1CCCCC1	-22	5%	7%	-7%	36%	6%	9.2µM*	/
Cc1cc(C)cc(NC(=O)Cn2c(=O)oc3cc(S(=O)(=O)N4CCCC4)ccc32)c1	/	?	/	/	-29%	1%	/	/
CCCCC[C@H](O)/C=C/[C@@H]1[C@@H](C/C=C\CCCC(=O)OC)[C@@H](O)C[C@H]1O	1	24%	12%	?	1.3µM*	-10%	4%	/
CCOc1ccc(S(=O)(=O)N2CCN(c3c(C)cccc3C)CC2)c2ccccc12	/	-10%	/	-14%	-6%	-5%	/	/
CC(C)c1nnc(NC(=O)c2ccc(N3C(=O)CCC3=O)cc2)s1	7	?	-6%	-8%	14%	16%	/	/
COc1ccc2[nH]c3c(C)c4ccncc4c(C)c3c2c1	?	1.3µM*	?	?	3.5µM*	50µM*	/	7.5*
COc1ccc(-c2cc3ccccc3oc2=O)cc1NC(=O)c1ccc(Br)o1	-12	?	-10%[11.6 µM]	11µM*	?	8%	/	?
Cc1ccc(-n2cc3c(c2-c2ccccc2Br)c(=O)n(C)c(=O)n3C)cc1N	/	9%	/	-2%	18%	-1%	/	/
NC(=O)C1CCCN(C(=O)c2ccc3c(c2)NC(=O)CS3)C1 (stereo unspecified)	-4	/	6%	-19%	4%	-1%	/	/
O=C(Nc1ccc2c(c1)OCCO2)c1coc2ccccc2c1=O	-16	41%	-16%	?	6%	-4%	4.1µM*	/
Cc1cccc(C)c1OCc1nnc(NC(=O)CSc2ccc(Cl)cc2)s1	2	-17%	-9%	-6%	2%	-1%	/	/
Fc1cccc(CCN2CCNC[C@@H]2Cc2ccccc2)c1	-2	/	-3%	11%	?	-8%	?	/
CC(C)(C)n1ncc2c(=O)n(Cc3ccccc3C#N)cnc21	/	/	/	/	20%	-23%	/	/
O=C(Nc1ccc(Cc2ccc(NC(=O)Nc3cccnc3)cc2)cc1)Nc1cccnc1	-26	/	-10%[11.6 µM]	45µM*	/	/	/	?
Cn1c2ccccc2c(=O)c2ccc(C#Cc3ccccn3)cc21	-16	25µM*	-11%[11.6 µM]	28µM*	32µM*	-19%	/	?
COc1ccccc1CNS(=O)(=O)c1ccc2c(c1)NC(=O)CC(=O)N2	/	0%	/	-13%	32%	-22%	/	/
Cc1cc(C)cc(C(=O)N2CCC3(CC2)NCCc2[nH]cnc23)c1	5	26%	2%	0%	?	-7%	/	/
SMILES	PI5P4K alpha inh	Pol beta inh	WRN inhibitor	POLH inh	Pol iota inh	Pol kappa inh	PGK validate	Pol iota confirm
O=C(N/N=C\c1ccc(OC(=O)c2cccs2)cc1)c1ccc(Cl)cc1	1	3.2µM*	-10%[11.6 µM]	3.2µM*	?	-7%	/	?
C/C(=N/NC(=O)c1cc(O)c(O)c(O)c1)c1ccc([N+](=O)[O-])cc1	?	1.8µM*	?	14µM*	?	13µM*	?	/
O=C(Nc1nc2ccccc2[nH]1)c1ccccc1F	-12	19%	-7%	-17%	21%	3%	8.2µM*	/
Cc1ccnc(N2C(=O)c3ccccc3C2O)c1 (stereo unspecified)	-58*	43%	-3%	0%	-20%	-1%	10µM*	/
Cc1ccc(F)cc1C(=O)N1CCCCC1c1cc(C(=O)Nc2ccc(F)c(Cl)c2)no1 (stereo unspecified)	-2	/	-6%	/	/	/	/	/
Cc1cc(=O)[nH]c(N/N=C/c2ccc(OC(=O)c3ccco3)cc2)n1	-7	-9%	?	50µM*	14%	9%	/	?
Clc1ccccc1Nc1nnc(-c2ccncc2)s1	?	0%	?	4%	5%	-1%	15µM*	/
O=C(O)Cc1cccc(=O)c(O)c1C(=O)O	-18	/	?	4µM*	22µM*	?	5.2µM*	/
O=C(CSc1nnc(COc2ccccc2Cl)o1)NC(=O)NCc1ccco1	-75*	14µM*	-8%[11.6 µM]	50µM*	40µM*	?	/	67*
CCCCn1nnnc1C1(C)CCC(=O)N1CCOC (stereo unspecified)	-1	/	0%	/	/	/	/	/
Cc1c(Cl)cccc1NC(=O)C1CCCN(c2nnc(-n3c(C)ccc3C)s2)C1 (stereo unspecified)	/	25%	/	/	-27%	4%	/	/
Nc1nnc(SCC(=O)N2CCCCC2)s1	1	36%	7%	-3%	-1%	-12%	/	/
COc1ccc(C)cc1NC(=O)NNC(=O)C(C)Oc1ccc(F)cc1Cl (stereo unspecified)	3	19%	-1%	-5%	6%	-14%	/	/
Cc1cccc(NC(=O)c2cc3c(=O)n4ccccc4nc3s2)c1	-5	7.1µM*	?	45µM*	?	1%	/	67*
Cc1ccc2[nH]c3c(=O)n(CC(=O)Nc4ccc(Br)cc4C)ncc3c2c1	/	1%	/	-5%	-13%	-12%	/	/
CCOc1ccc(/C=C2/SC(=S)N(CCC(=O)Nc3ccc(C(=O)O)cc3)C2=O)cc1	2	-9%	-9%[11.6 µM]	8.9µM*	?	-11%	/	21*
COc1cc(-c2oc3cc(O)cc(O)c3c(=O)c2O[C@@H]2O[C@H](CO)[C@@H](O)[C@H](O)[C@H]2O)ccc1O	/	/	/	/	/	6%[60.1 µM]	/	/
